Among the data in PubChem BioAssay AID1508600 (Functional Genomics Laboratory (NCATS/FGL), 2020) are z-score values, retold here.

About 3,700 (7%) of roughly 53,000 sequences were called active.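 Rule for the calls: active = gene knockdowns whose robust z-score for IL-1 alpha signal is at least 2 or at most -2, so actives lie on both sides; inactive = the rest.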 The entries come from a sample that favours actives as a whole.

The nature of this assay: Components of the Cytosolic LPS Sensing Pathway: Gene Identification via Genome-wide siRNA Screen.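 Note: robust z of the log signal after scaling to non-targeting control siRNA wells of the plate.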 The conditions noted are these: RAW264.7 macrophages, IL-1a HTRF, actives lie on both sides, screened at 100 nM (by protocol), cells primed 5 h with Pam3CSK4 first. The method in brief:
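Read-out: IL-1a HTRF on supernatant, divided by plate negative-control median ×100, log-transformed and converted to robust z-score. Cells were RAW264.7 given 100 nM siRNA, Pam3CSK4-primed 5 hours, then LipidA-transfected 24 hour.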
In the case of GCUUCGAGAGUCAACUAUGTT against Mecom, the z-score is 0.232 (inactive).

For GGAGUUACGGGAUUCCGUUTT against Kras, the z-score was 1.7 (inactive).

GGAUCAAUGUGGUACCUAUTT against Sf3a1: the z-score was -2.79 (active). With “GGAUAGCUCUAUUAUCUCUTT against Serpinb3a” the figure was 1.24 (inactive). Consider GGACAGUGCCACUUAAACCTT against Tbxa2r, for which the z-score is -1 (inactive).

As for GGGCAGCAAAGAAUUAACUTT against Ptpmt1, the z-score was -0.619 (inactive). With GGUCUUUGAGGAAAGAGGUTT against Hemk1 the figure was -1.59 (inactive). The figure for GGAGAAAGCUCGAAAAUGGTT against Prpf8 is -1.61 (inactive); for GGUUACUAGAUGUAUUUUGTT against Ppp3cb it is -0.785 (inactive). Take GACAAGUUCUCAAGUAUCCTT against 1110006O24Rik: the z-score was -2.02 (active). Take GGAAUUUGUGAAAAGAAGUTT against Aldh1a2: the z-score is -0.923 (inactive). The figure for GGAUCCUGAACGAAAAAGGTT against Med19 is -0.0986 (inactive). The figure for GGCAGUGGCUUGGAUAAAUTT against Amdhd2 is -0.609 (inactive); for GGACCCAUGAGGUUAACUUTT against Tbc1d22a it is 0.922 (inactive); for GCCUGGAGACUACAUAUCCTT against Cdc20 it is -2.09 (active). With GGCAACUGAAUGUUUCCUATT against Nudt19 the figure was -1.41 (inactive); with “GGCCACGUUUCUCUUCACCTT against Nyx”, -1.12 (inactive). Take GGAGAAGGUUUUGAUGUGGTT against Drg1: the z-score was -1.31 (inactive). As to CCACUAUGCUUCUUGGAAUTT against Serpini2, the z-score is -0.73 (inactive). With CGUAGACUCCAAGCUCAAUTT against Ddx54 the figure was -1.31 (inactive); with GCGGACAUGAGUUUGAAUGTT against Bnipl, -0.858 (inactive); with CCCACAGUGCAAAAAUGACTT against Olfr663, -2.26 (active). The figure for GGUGAUCCAAGACUUCCAGTT against Actl6b is 1.16 (inactive); for GAUACUUGGCUCCUAGAAGTT against Olfr803 it is -1.22 (inactive); for GGACACCAAAGUGAAUACATT against Cdhr5 it is 0.122 (inactive). As to GGUUGAAGAGCAUGAGAGCTT against A330041J22Rik, the z-score is 1.01 (inactive). The figure for GCACUUUCCUAAUGGUCCUTT against Ifnab is 0.104 (inactive). With GCCCUCCGAGAAAAACAUCTT against Gjb5 the figure was 2.05 (active). As for CCUGAUCCCAUGUAAAACATT against Sspn, the z-score was -0.35 (inactive). With GGCAGGAAUCUAUAUUAAUTT against Slc17a3 the figure was 0.48 (inactive).

Take GGGUUACCUCCUGACUGUUTT against Olfr930: the z-score is -1.9 (inactive). The figure for GGAAGGUAAUUGCUUUUAGTT against Gmeb1 is 0.533 (inactive); for CCUCUACUCAAGUUUACUUTT against Casq2 it is 0.417 (inactive).

As for GGAGCUGUAUGACCAUGCCTT against Rab25, the z-score is -2.03 (active).

With GGGUUAUGGCUGGAAUCUGTT against Slc12a9, the z-score was -1.52 (inactive).

As to GGACAAAUUCUACAUCAGCTT against Adam8, the z-score was 0.0533 (inactive). In the case of GACAUAUUUGGGUUUCUAATT against Vmn1r15, the z-score was -0.645 (inactive). With GGCUGGUGGAUAAUGAUUGTT against Tmem50b, the z-score was 2.18 (active). As to GGCAUAUGAUGAUAAGUAATT against P2ry14, the z-score is 0.691 (inactive). As to GGCUGGCAAACUCAAAAAATT against Zfp385c, the z-score is -0.813 (inactive). As to GGAGGAUGCAAUUUUUAACTT against Sult1e1, the z-score was 0.771 (inactive). The figure for GGCAACUUUAUACACAAACTT against Vmn1r13 is -0.283 (inactive); for GGUCAUCAGCUCUAUGAGCTT against Fry it is 0.0787 (inactive); for GGGUGUACAGAGGAUCCGATT against Atp2a3 it is 0.187 (inactive).

As to GGCUGAGGAGAUAACCAUATT against Nemp2, the z-score is -0.701 (inactive). The figure for GGUUCUUGGUGAUGAUGAGTT against Pds5a is -2.6 (active). With GGGAAGAGCAUGUUUGCUGTT against Surf4 the figure was 0.982 (inactive). The figure for GGACAGACUGAAUGAGCAGTT against Faf2 is 2.24 (active); for GGUUAUAGACAAGAUCGAUTT against Comp it is 0.536 (inactive). Consider GCUGUGUCACUACUUCGAUTT against Rpp40, for which the z-score was 1.32 (inactive). With GGACUUGAAAGAUAAAUAGTT against Crx the figure was 0.163 (inactive); with GGACAACUAUGAAUUAGUGTT against Pfkp, -0.801 (inactive); with CGACCUUAAGCUAAGCAGUTT against Aff3, 1.18 (inactive). With GGAAAUUGGUCCAGUUAUUTT against Magee1, the z-score is 1.37 (inactive). The figure for GGACCAUCCCUGCUUAAUGTT against Brat1 is -2.09 (active); for CCGAUCACUCAUGGUUGACTT against Sra1 it is 0.565 (inactive).

For the sequence CCGUCAUCCGAGCAAUCAGTT against Kcnq5, the z-score was -0.248 (inactive). The figure for GGAUUACGCAGAUUCCAUUTT against Rab22a is -0.474 (inactive); for GGGAUCAGAACAAGUAUAATT against Klc1 it is 0.257 (inactive).

Turning to GGAGCAUCACUCUUAACAUTT against Krt71, the z-score is 1.58 (inactive). With GGCAUCAAAAAGCAGACAATT against Erich2 the figure was -1.98 (inactive); with GGUAGUCAAGUCGAAAGUATT against Ccdc18, -2.19 (active). For the sequence CCUGCUAUGUAAUAUAGAUTT against Eef2k, the z-score is 0.0542 (inactive). On to GGAUGUCUAGUUAUACAUUTT against Mbd3l1, for which the z-score is 1.21 (inactive).

CGGCACUAGGAAGCUUUUATT against Inpp5a: the z-score was -0.185 (inactive). As to GGACUAGAAGAUCUACACUTT against Olfr67, the z-score was -0.921 (inactive). The figure for GGUUGUAUUGGAUAUCAAGTT against Ceacam2 is 0.953 (inactive). With GGUGCCAUUGAUUCUGUAGTT against Smim10l2a the figure was -0.807 (inactive); with GCACACCAGAUCUACUUCUTT against Cyp2b9, 0.3 (inactive); with GGAAAGCUCUUUGUGUCGGTT against Gramd3, -0.476 (inactive). On to GCAGUGAUCCAUGAGCCUATT against Eif5a, for which the z-score is 4.64 (active).

For the sequence GGCUUGCUGAUUAAAGAUGTT against Strbp, the z-score was -0.544 (inactive). The figure for CCUGAGGUGUUUUACAUAUTT against Med20 is 0.085 (inactive). The figure for GGAUGAAAAAUCAGUACUUTT against Aadac is -2.02 (active); for GGUGUUGGAAGAGAUGCUGTT against Ap3m2 it is 0.405 (inactive).

Consider GGAGACAGCAUUCAUUUAUTT against Wnt16, for which the z-score is 0.94 (inactive). The figure for CCAUGUACCAGAUUAAGUATT against Krt8 is 1.16 (inactive). The figure for GGACAUCGAAGUCCAACACTT against Plekhm1 is -0.501 (inactive); for GUUACAGCUGCCUUUGUUUTT against Olfr893 it is -2.49 (active). The figure for GGAGGUUUUCCGAAGUAUUTT against Pnpt1 is 1.2 (inactive). Consider GGAUAAAGGAAAAGAAACATT against Rcvrn, for which the z-score is -1.34 (inactive). With GGGUUGUUUGUCUUGUUCGTT against Rspo2 the figure was 0.847 (inactive); with GCACUUGACAAGCAACAGUTT against Jup, -2.3 (active); with GCUCGUUCGCCUAGAAUUGTT against Mycbp, 0.529 (inactive). The figure for GGAGGUUUUUUUGUUUUGUTT against Serpinb13 is -0.614 (inactive); for GGUUCAGCUGGUCCUAUCUTT against Olfr1099 it is -2.07 (active); for UCAGGUCGCUGCUAAACUCTT against Ccdc57 it is -1.26 (inactive). With GCUGAAGUGCAAGAACAAATT against Dmd the figure was 1.91 (inactive); with GGUGAAGAGCUUCUUGAUCTT against Zfyve27, -0.362 (inactive).

For the sequence GCAGCCUAUGGAAGAUCACTT against Tle4, the z-score was 2.8 (active). The figure for GCAUGUUUUGGUGUAUAGUTT against Arl4a is -1.81 (inactive); for GGUACUUUGGAAAGAAGAGTT against Yeats4 it is -1.27 (inactive); for GGAGUUCUGUCCAUUUUGATT against Olfr1198 it is 0.45 (inactive). The figure for CGAUGAGCUAAGAGAGUCCTT against Cand2 is 3.09 (active); for GGCCAUAACACAAAUGUAGTT against Prpf4 it is 0.554 (inactive). The figure for GCCAAAGUCUUGCUAUGUGTT against Uba7 is -0.481 (inactive); for GCGAUUGGCAGAUUGCUACTT against Tmem47 it is 1.01 (inactive); for GCCAACAAAGUGAUCGAAGTT against Fkbp10 it is 0.175 (inactive). GGGAAGUGCAUGCUCAUCUTT against Smarcal1: the z-score is -0.187 (inactive). With GGUCCUAUGGAUUAAUGCUTT against Ccn4 the figure was 3.46 (active); with GGUAGUGGCUUGAACAGGUTT against Vmn1r201, 0.115 (inactive). With GGCUCUGGAUGAAGAACUUTT against Gfpt2 the figure was 4.13 (active); with GGAGAAAGUUUUGGAAAAATT against Slc24a5, -0.622 (inactive); with GGCUUCCCGGAGUAACAAUTT against Dlgap1, -0.742 (inactive).

In the case of CCGAGAUUGCCUGUUUGGUTT against Rnf144b, the z-score was 2.08 (active). The figure for GGAGAGUGACAUCAUCGUATT against Obsl1 is -0.0139 (inactive); for CCGGUUCACUGCUUGACCUTT against Wbp1 it is 0.87 (inactive); for CGGUACAUCAUUGCUGUCATT against Slc17a8 it is -2.22 (active).
